Test results: ChEMBL document CHEMBL5308504, “Tm Shift (DSF) assay results for EUbOPEN Chemogenomics Library” (2023)
Where “and” joins values, the source holds several entries; their conditions need not be identical. Equal values may be shown once.

Columns and labels:
[1] = target: T1, Transcription intermediary factor 1-alpha (Homo sapiens) (UniProt O15164); conditions: Compound concentration 20.0 uM, Protein concentration 2.0 uM, Result type QC Liability
T1 sequence (whole entry): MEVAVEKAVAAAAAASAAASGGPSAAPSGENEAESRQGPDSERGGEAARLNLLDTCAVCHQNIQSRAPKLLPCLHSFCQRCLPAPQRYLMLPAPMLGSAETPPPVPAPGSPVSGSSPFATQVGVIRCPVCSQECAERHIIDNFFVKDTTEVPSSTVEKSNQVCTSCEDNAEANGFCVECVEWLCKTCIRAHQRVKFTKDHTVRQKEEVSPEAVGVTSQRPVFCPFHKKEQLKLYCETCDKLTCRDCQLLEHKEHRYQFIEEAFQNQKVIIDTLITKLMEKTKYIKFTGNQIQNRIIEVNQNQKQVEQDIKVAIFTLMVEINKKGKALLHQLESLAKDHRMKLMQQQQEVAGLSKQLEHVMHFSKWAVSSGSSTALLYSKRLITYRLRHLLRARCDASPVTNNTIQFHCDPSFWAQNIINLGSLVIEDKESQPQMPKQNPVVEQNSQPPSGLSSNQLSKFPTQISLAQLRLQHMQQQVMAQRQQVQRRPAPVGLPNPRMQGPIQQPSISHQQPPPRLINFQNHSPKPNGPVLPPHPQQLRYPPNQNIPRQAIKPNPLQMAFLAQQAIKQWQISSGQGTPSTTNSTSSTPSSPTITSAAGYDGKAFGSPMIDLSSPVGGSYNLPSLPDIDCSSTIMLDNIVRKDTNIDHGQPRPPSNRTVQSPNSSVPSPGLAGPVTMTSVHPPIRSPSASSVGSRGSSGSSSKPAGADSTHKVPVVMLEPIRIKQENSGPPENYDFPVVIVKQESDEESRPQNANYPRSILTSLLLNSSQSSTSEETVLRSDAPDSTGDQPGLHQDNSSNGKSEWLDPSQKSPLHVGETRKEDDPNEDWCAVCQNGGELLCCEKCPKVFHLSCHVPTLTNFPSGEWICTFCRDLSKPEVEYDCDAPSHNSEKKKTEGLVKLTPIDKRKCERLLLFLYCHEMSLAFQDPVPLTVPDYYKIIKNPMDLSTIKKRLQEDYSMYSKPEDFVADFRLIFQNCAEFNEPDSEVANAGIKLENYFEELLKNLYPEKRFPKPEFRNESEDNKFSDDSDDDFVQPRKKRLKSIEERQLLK

[2] = target: Bromodomain-containing protein 4 (Homo sapiens) (UniProt O60885); conditions: Compound concentration 20.0 uM, Protein concentration 2.0 uM, Result type QC Liability

SMILES	ΔTm [1]	ΔTm [2]
CNC(=O)c1cc(C(=O)N[C@H]2[C@@H]3COC[C@@H]32)cc2c1O[C@@H](CF)[C@@H]2c1ccccc1	-2.85 °C	
CC(C)c1cnc(NC(=O)Cc2ccccc2)s1	-1.45 °C	-1.14 °C
CC1(C)C(=O)N([C@H]2CCc3c(O)cccc32)c2nc(Nc3cccc(CN4CCCC4)c3)ncc21	-2.64 °C	-2.45 °C
C/C=C1\C(=O)CC2C3CCC4=CC(=O)CC[C@]4(C)C3CC[C@]12C (stereo partly drawn)	-2.32 °C	-2.62 °C
Cc1c(N2CCNCC2)nc2ccc(Br)cc2c1C(=O)NC[C@H](CCC(=O)O)c1ccccc1Cl	-1.51 °C	-1.62 °C
CC(=O)Nc1nc(C)c(S(=O)(=O)Nc2ccc(C(O)(C(F)(F)F)C(F)(F)F)cc2)s1	-0.92 °C	-1.81 °C
Cc1ncsc1-c1ccc(CNC(=O)[C@@H]2C[C@H](O)CN2C(=O)[C@@H](NC(=O)C2(F)CC2)C(C)(C)C)c(OCCOc2ccc(CN3CCN(c4cc(-c5ccccc5O)nnc4N)CC3)cc2)c1 (relative stereo)	1.57 °C	14.5 °C
O=C(NC1CCNCC1)c1n[nH]cc1NC(=O)c1c(Cl)cccc1Cl	-1.34 °C	-0.14 °C
O=C(O)CCCc1cc2cc(Cl)ccc2n1S(=O)(=O)c1ccc2ncsc2c1	-1.33 °C	-3.71 °C
O=C(O)CCCCN(CCc1cc(F)ccc1OCc1ccc(-c2ccc(C(F)(F)F)cc2)cc1)Cc1ccc(C(=O)O)cc1	-0.3 °C	0.73 °C
COc1cc(-c2cc3ncccc3c(O[C@H](C)[C@H]3CNC(=O)C3)n2)cc(OC)c1OC	0.28 °C and -2.67 °C	-1.66 °C and 1.15 °C
COc1cc2nc(-c3cc(F)ccc3O)nc(N[C@@H]3CNC[C@H]3C(C)(C)O)c2cc1OC	-1.27 °C	1.15 °C
COc1ccccc1S(=O)(=O)Nc1ccc2c(c1)CN(C)C(=O)N2	-1.03 °C	
Cc1cc(CN)cc(C)c1-c1ncn(C)c1-c1cncn1C	0.01 °C	-1.42 °C
Cc1ncc(C(=O)Nc2cc(C(C)(C)C)on2)cc1-n1cc(-c2cnn(C)c2C)nn1	-3.56 °C	-3.35 °C
N#Cc1c(SCc2csc(-c3ccc(Cl)cc3)n2)nc(N2CCCC2)c(C#N)c1-c1ccc(OCCO)cc1	0.42 °C	-0.25 °C
CC(C)(O)CNC(=O)N1C(=O)N(c2cccc(C(F)(F)F)c2)C2=C(C(=O)CC2)[C@H]1c1ccc(C#N)cc1	0.22 °C	0.34 °C
COCc1nc2cnc3cc(-c4c(C)noc4C)c(OC[C@H]4CCNC4)cc3c2n1[C@H](C)c1ccccc1	-1.74 °C	
COc1cc(C)c(S(=O)(=O)N(C)CCC(=O)N[C@H]2CC[C@@H](N3CCC4CN(C)CC4C3)CC2)c(C)c1 (stereo partly drawn)	-0.4 °C	-4.82 °C
Cc1cc(-c2cnc(N)c3c(-c4ccc5scnc5c4)csc23)n(C)n1	-1.95 °C	-1.04 °C
CS(C)(=O)=Nc1ccc(-c2ccc(-c3nc4[nH]c(O[C@@H]5CO[C@H]6[C@@H]5OC[C@H]6O)nc4cc3Cl)cc2)cc1	0.39 °C	1.46 °C
CCNC(=O)c1ccc2c(c1)NC(=O)/C2=C(\Nc1ccc(CN(C)C)cc1)c1ccccc1	0.37 °C and -3.62 °C	
COc1ccc2c(O[C@@H]3C[C@H]4C(=O)N[C@]5(C(=O)O)CC5/C=C\CCCCC[C@H](NC(=O)OC5CCCC5)C(=O)N4C3)cc(-c3csc(NC(=O)C(C)C)n3)nc2c1C (stereo partly drawn)	0.14 °C [middle of 4 runs]	
CC(=O)N(CCN(C)C)c1ccc(N/C(=C2\C(=O)Nc3cc(Cl)ccc32)c2ccccc2)cn1	-4.13 °C	-1.57 °C
Cn1cnc(Cn2ccc3ccc(CNCc4[nH]c5ccccc5c4[C@@H]4NC(=O)c5ccc(O)cc54)cc32)c1	0.32 °C	-1.28 °C
O=C1Nc2nc(-c3c(O)cccc3OCC3CC3)cc([C@@H]3CCCNC3)c2CO1	0.45 °C	-0.38 °C
CP(C)(=O)c1ccc(CNC(=O)C2CCN(S(=O)(=O)c3cc(Cl)cc(Cl)c3)CC2)cc1	0.94 °C	-2.43 °C
Cn1c(C2(NC(=O)c3ccc(NCC4CCCCC4)nc3)CCC2)nc2ccc(/C=C/C(=O)O)cc21	0.39 °C	0.73 °C
CNC(=O)c1c[nH]c2ccc(Nc3nccc(-c4ccccn4)n3)cc12	-0.94 °C	-1.78 °C
